Among all 7,900 compounds or so, about 400 (5.1%) showed an effect of 50% or more. For the sample, strong results were picked, then their nearest neighbours and some compounds at random.
Target: Parkinson's disease protein 7 (PARK7/DJ1) (human, UniProt Q99497)
Assay: primary screen, percent inhibition; read as competition with a fluorescent probe by fluorescence polarization; higher = more effect of the substance
Settings: 100 µM
Method in brief: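 Fluorescence-polarization probe displacement (JYQ-107, 20 nM final, 2 h) after 2 h preincubation of PARK7 (0.2 μM final) with each fragment at 100 μM final. Read-out ex/em 480/520 nm; remaining activity derived from FP signal loss relative to reference controls.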

Chain of Parkinson's disease protein 7 (PARK7/DJ1) (Q99497 whole entry, looked up): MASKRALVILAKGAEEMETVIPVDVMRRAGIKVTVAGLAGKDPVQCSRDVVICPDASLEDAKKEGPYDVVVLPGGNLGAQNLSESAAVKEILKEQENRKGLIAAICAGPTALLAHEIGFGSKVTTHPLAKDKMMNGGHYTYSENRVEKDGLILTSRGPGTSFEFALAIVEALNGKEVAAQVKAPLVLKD

Row | Compound | Inhibition % [%]
1 | O=C(CCl)NCC#Cc1cccc(C(F)(F)F)c1 | 6.88
2 | O=C(Nc1ccccc1F)N1CCC(C2OCCO2)CC1 | 5.67
3 | O=C(CCl)Nc1ccc(S(=O)(=O)N2CCCCC2)cc1 | 92.7
4 | Cc1cn2c(C=C(C#N)c3ccccn3)c(C)nc2s1 | 13.6
5 | CC(CC#N)Sc1ccccc1NC(=O)CCl (centres unmarked) | 10.5
6 | CCN(Cc1ccc(OC)c(F)c1)C(=O)CCl | 10
7 | C=CC(=O)N(C)CC(=O)N1c2ccccc2NC(=O)CC1C (centres unmarked) | 1.23
8 | CS(=O)(=O)c1cccnc1C#N | 5.26
9 | Cl.O=C(CCl)N1CCN(c2cccc(Cl)c2)CC1 | 44.3
10 | CSc1ccccc1NC(=O)CN(C)C(=O)CCl | 34.6
11 | CCc1ccc(CNC(=O)CCl)s1 | 4.03
12 | C=CC(=O)Nc1c(C)nn(C(C)C)c1C | 0.88
13 | Cc1sc(NC(=O)CCl)c(C)c1C | 56.3
14 | O=c1onc(-c2cccnc2)n1Cc1cc(F)cc(F)c1 | 16.6
15 | C=CC(=O)N(C1CC1)C1CCS(=O)(=O)C1 (centres unmarked) | 10.3
16 | O=C(CCl)c1ccc(O)c(O)c1 | 75.1
17 | COCc1ccc(CNC(=O)CCl)cc1 | 6.87
18 | C=CC(=O)Nc1nsc(N2CCCC2)n1 | 16
19 | Cc1cc(C)nc(S)c1 | 6.52
20 | NC(=O)Cc1ccc(C(=O)CCl)s1 | 97.4
21 | O=C(NCC1CCC(O)C1)c1cc(B(O)O)ccc1F (centres unmarked) | 1.49
22 | O=S1(=O)CCCC(CCl)C1 (centres unmarked) | -4.37
23 | Cc1csc(CC(=O)NNC(=O)CCl)n1.Cl | 0.415

Row | Compound | Inhibition % [%]
24 | O=S(=O)(F)CCCS(=O)(=O)Nc1ccc(F)cn1 | 77.2
25 | CC1(C)OB(c2ccc3ccoc3c2)OC1(C)C | 9.89
26 | O=C(CCl)Nc1ccccc1C(=O)Nc1ccc(F)cc1 | 6.28
27 | NS(=O)(=O)c1cccc(S(=O)(=O)F)c1 | 94.3
28 | Cc1ccc2[nH]c3c(c2c1)CN(C(=O)n1ccnc1)CC3 | 67.1
29 | O=C(CCl)Nc1ccc(S(=O)(=O)N2CCCC2)cc1 | 85.4
30 | O=C(CCl)NNC(=O)c1cc2c(s1)CCCC2 | 4.38
31 | Cc1ccc(NC(=O)CCl)cc1I | 81.5
32 | COc1ccccc1CS | 1.46
33 | Cc1cc(NS(=O)(=O)C=Cc2ccccc2Cl)n(C)n1 | 8.51
34 | Cc1c(NC(=O)CCl)cccc1[N+](=O)[O-] | 8.38
35 | N#Cc1ccnc(C(F)(F)F)c1 | 14.9
36 | C=CC(=O)N1CCC(CS(C)(=O)=O)C1 (centres unmarked) | 4.28
37 | N#Cc1ccc(N2CCOC(c3cccs3)C2)cn1 (centres unmarked) | 4.98
38 | O=S(=O)(F)c1ccc(Nc2ccc(F)cc2)nc1 | 2.34
39 | O=C(NNS(=O)(=O)c1cccc(S(=O)(=O)F)c1)C1CCC1 | 99.9
40 | O=C(CCl)NC(=O)Nc1ccc2c(c1)OCO2 | 1.46
41 | C=CC(=O)NCC1(C)OCCc2sccc21 (centres unmarked) | 16.4
42 | COC(=O)c1ccc(NC(=O)CCl)cc1 | 60.9
43 | Nc1ccc(N2CCC2=O)cc1 | 16.5
44 | CCC1(CNS(=O)(=O)C=Cc2ccccc2)CCOCC1 | 6.07
45 | O=C(CCl)Nc1ccc(S(=O)(=O)N2CCOCC2)cc1 | 87.4
46 | N#Cc1nc(N2CC(CF)C2)ccc1Cl | 3.54

Row | Compound | Inhibition % [%]
47 | O=c1c2ccccc2ccn1CCS(=O)(=O)F | 95.1
48 | O=C(CCl)N1CC=C(c2c[nH]c3ccccc23)CC1 | 51.5
49 | Cc1ccc(C)c(S(=O)(=O)n2nc(C)cc2C)c1 | 1.62
50 | CN1CCN(CCCCl)CC1.Cl.Cl | 9.44
51 | O=C(CCl)c1ccc(NC(=O)c2ccco2)cc1 | 90.6
52 | N#Cc1n[nH]c2ccccc12 | 5.12
53 | Cc1cc(C(=O)CCl)c(C)n1C | 72.1
54 | O=C(CCl)NCc1ccc(N2CCOCC2)c(F)c1 | 10.8
55 | O=C1CCC(=O)N1CC(=O)N1CCCc2ccccc21 | 10.8
56 | CCCN1CCN(c2oc(-c3ccco3)nc2C#N)CC1 | 9.64
57 | O=C(CCl)NCCOc1cccc(Cl)c1 | 17.8
58 | CC1(C)OB(c2ccc(N)c(F)c2)OC1(C)C | 1.59
59 | Cc1cc(B2OC(C)(C)C(C)(C)O2)sn1 | 0.986
60 | CN(C)C(=O)c1ccc(CNC(=O)CCl)cc1 | 2.36
61 | CS(=O)(=O)c1ccc(NC(=O)CCl)cc1 | 51.8
62 | CC(=O)SCCc1csc(-c2ccccn2)n1 | 9.81
63 | C=CC(=O)N[C@H](C(=O)O)c1ccccc1 | 3.77
64 | CCOC(=O)c1ccccc1NC(=O)CCl | 7.46
65 | O=C(O)c1ccnnc1S | 83.3
66 | CCc1ccccc1NC(=O)CCl | 13.2
67 | O=C(CCl)Nc1cccc(NC(=O)c2ccccc2)c1 | 7.84
68 | O=c1[nH]nc(-c2cccs2)o1 | 12.1
69 | O=C(CCl)NCc1ccc2c(c1)OCO2 | 14

Row | Compound | Inhibition % [%]
70 | O=C(CCl)Nc1cc(C2CC2)nn1-c1ccccc1 | 18.1
71 | C#Cc1ccc(S(=O)(=O)F)cc1 | 14.4
72 | Nc1ccc2nc(S)ccc2c1 | 67.6
73 | COc1ccc(CS(=O)(=O)F)cc1 | 88.4
74 | C=CC(=O)N1CCOCC2(CC2)C1 | 33.9
75 | CC1(C(=O)Nc2cccc(S(=O)(=O)F)c2)CCCC1 | 97.7
76 | Cc1ccc(Cc2cnc(NC(=O)CCl)s2)cc1 | 7.26
77 | O=c1ccc2cc(S(=O)(=O)OCC(F)(F)F)ccc2o1 | 6.17
78 | COc1ccc(NC(=O)CCl)cc1 | 55.2
79 | Fc1ccc(C2=NOC(CCl)C2)cc1 (centres unmarked) | -2.86
80 | COCC(C)NC(=O)C(C#N)=Cc1occc1C (centres unmarked) | 5.2
81 | COc1ccccc1NS(=O)(=O)C=Cc1ccccc1 | 7.7
82 | CCCNC(=O)C(C#N)=Cc1oc(C)nc1C | 19.4
83 | Cc1csc2ccc(B(O)O)cc12 | 5.69
84 | Cc1ncsc1C=C(C#N)C(=O)NCCc1ccccc1 | 6.72
85 | O=C(CCl)NC(=O)NC12CC3CC(CC(C3)C1)C2 | 0.699
86 | O=Cc1cccc(C(=O)O)c1O | 24.2
87 | O=S(=O)(F)c1ccc2cnccc2c1 | 86.1
88 | CC1c2cccn2CCN1C(=O)n1ccnc1 (centres unmarked) | 22
89 | Cc1ccc(CN(C)C(=O)CCl)cc1 | 68.9
90 | CCCn1c(C)nnc1CN(C#N)c1cc(C)ccc1F | 20.1
91 | Sc1ccc(Cl)nn1 | 53.5
92 | CC(C)C1(c2ccccc2)CO1 (centres unmarked) | 4.43

Row | Compound | Inhibition % [%]
93 | O=S(=O)(F)c1ccc(Cl)cc1 | 27
94 | O=C(CCl)c1cscn1 | 101
95 | O=C(CCl)Nc1nncs1 | 4.4
96 | N#CSc1c(Cl)nc2sccn12 | 13.7
97 | N#CC(=Cc1ccc(Cl)cc1)C(=O)Nc1ccncc1 | 2.9
98 | O=S(=O)(F)c1cccnc1 | 17.7
99 | COCC(=O)Nc1ccc(S(=O)(=O)F)cc1 | 13.6
100 | O=S(=O)(F)c1ccc(S(=O)(=O)Nc2ccsc2)cc1 | 27.7
101 | C=CC(=O)N1CC(S(=O)(=O)c2ccccc2F)C1 | 5.39
102 | CCN(C(=O)CCl)c1nc2ccccc2s1 | 24.6
103 | N#Cc1ccnc2ccnn12 | 4.63
104 | Cc1cc(Br)ccc1NC(=O)CCl | 19.7
105 | CN(C(=O)c1cc(C(N)=O)cs1)C1CC(C)(C)OC1=O (centres unmarked) | 7.6
106 | Cc1noc(C2CCN(Cc3cc(C#N)n(C)c3)C2)n1 (centres unmarked) | 6.79
107 | C=CC(=O)Nc1ccccc1 | 3.57
108 | C=CC(=O)N1CCCC(c2ccc(F)c(F)c2)C1 (centres unmarked) | 9.29
109 | CC1(C)OB(c2cc3ccccc3cc2Br)OC1(C)C | 11.9
110 | CNC(=O)Cn1nc(-c2ccc(F)cc2)oc1=O | 16.9
111 | CCc1cccc(NC(=O)CCl)c1 | 14.1
112 | CC(=O)NCc1ccc(C(=O)CCl)cc1 | 77.1
113 | Cc1cc(C)n(CCCNc2ccnc(C#N)c2)n1 | 3.45
114 | ClCC1COCCO1 (centres unmarked) | -2.68
115 | N#Cc1c(N)nc2n1CCS2 | 4.18

Row | Compound | Inhibition % [%]
116 | O=S(=O)(F)CCSc1nnc2sc3ccccc3n12 | 7.67
117 | OB(O)c1ccc(-c2ccccc2)cc1F | 24.2
118 | CC1(C)OB(c2cccc(OCCN3CCCCC3)c2)OC1(C)C | -0.0143
119 | CC(c1ccccc1)N(C)C(=O)Cn1cnc(C#N)n1 (centres unmarked) | 7.46
120 | OC1(C2CO2)CCCC1 (centres unmarked) | 3.59
121 | COc1cc(OC(F)F)ccc1B1OC(C)(C)C(C)(C)O1 | -1.65
122 | O=S(=O)(F)c1ccccc1O | 9.92
123 | O=C1CCc2cc(OCCCl)ccc2N1 | 6.21
124 | C=CC(=O)N1CCN(c2cccc(OC(F)F)c2)CC1 | 6.79
125 | Cn1ncnc1NS(=O)(=O)c1ccc(S(=O)(=O)F)cc1 | 5.71
126 | CS(=O)(=O)OC1CCOC(c2ccncc2)C1 (centres unmarked) | 7.05
127 | C=CC(=O)N1CCOCC(C)C1 (centres unmarked) | 6.12
128 | C=CC(=O)NCc1ccc2c(c1)OCO2 | 11.2
129 | COc1cccc(CS)c1 | 15.4
130 | O=C(C1CCOCC1)N1CCCC(CS(=O)(=O)F)C1 (centres unmarked) | 55.9
131 | O=C(O)C(S)c1ccccc1 (centres unmarked) | 89.9
132 | O=C(O)c1cccc(NS(=O)(=O)C=Cc2ccccc2)c1 | -0.0382
133 | CC1(C)C(=O)NC1C1CCN(CC(C)(O)C(F)(F)F)CC1 (centres unmarked) | 6.49
134 | O=C(CCl)c1sccc1Cl | 94.4

Source: paper PMC9574860, “Chemical Toolkit for PARK7: Potent, Selective, and High-Throughput” (Journal of Medicinal Chemistry, 2022)
